{"source": "the supplement of paper PMC7156485", "note": "± gives the standard deviation of the averaged measurements.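 Further: TDF denotes transformed human dermal fibroblasts of mesenchymal origin.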", "data": [{"system": "HCC1569", "assay": "cell number relative to DMSO (% of DMSO); higher = more cells (less growth inhibition / toxicity)", "conditions": "concentration: 10 µM; 24 h", "summary_of_the_method": "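Six fields per well were imaged at ×10 after the cells were fixed in 3.7% formaldehyde and stained with a rabbit anti-H1.0 antibody, an AlexaFluor 647 secondary and DAPI. The HCC1569 and TDF cells had been plated at 800 per well in 384-well plates (RPMI, 10% FBS) and treated in triplicate with compounds at 10 µM for 24 h at 37 °C. The values are the median of replicates of H1.0 nuclear intensity or cell number, as percent of the plate control. Smoothing for positional effects was applied to HCC1569 data.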", "values": [{"smiles": "CCCCCCCCCCCCCCCC(=O)NC(COP(=O)(O)O)C(=O)O", "note": "(centres undefined)", "cell number": 102}, {"smiles": "COc1c2occc2cc2ccc(=O)oc12", "note": "[Xanthotoxin]", "cell number": 101}, {"smiles": "CCOC(=O)c1csc(Nc2ccc(Cl)cc2)n1", "note": "[ethyl 2-(4-chloroanilino)-1,3-thiazole-4-carboxylate]", "cell number": 97}, {"smiles": "Brc1c(Br)c(Br)c2n[nH]nc2c1Br", "note": "[TBB - 4,5,6,7-Tetrabromobenzotriazole]", "cell number": 104}, {"smiles": "O=C(O)Cc1nn(Cc2nc3cc(C(F)(F)F)ccc3s2)c(=O)c2ccccc12", "cell number": 98.1}, {"smiles": "Br.Br.NC(N)=NCCSSCCN=C(N)N", "note": "[Guanidinoethyl disulfide dihydrobromide]", "cell number": 100}, {"smiles": "Br.Br.N=C(N)SCCc1cccc(CCSC(=N)N)c1", "note": "[1,3-PBIT dihydrobromide]", "cell number": 117}, {"smiles": "NC(Cc1cccc(-c2ccccc2CP(=O)(O)O)c1)C(=O)O", "note": "(stereo not drawn) [Phenylbenzene-omega-phosphono-alpha-amino acid]", "cell number": 99.4}, {"smiles": "CCCCCCCCCCCCCCCC(=O)NCCO", "note": "[Palmitoylethanolamide]", "cell number": 104}, {"smiles": "Oc1ccc(C=Cc2cc(O)cc(O)c2)cc1", "note": "[Resveratrol]", "cell number": "79.2 ± 6.3"}, {"smiles": "CCCCCCCCCCCCCC(=O)NC(C)C(O)c1ccccc1", "note": "[D-erythro MAPP]", "cell number": 104}, {"smiles": "CC=CCC=CCCC(=O)C1OC1C(N)=O", "note": "(centres undefined) [Cerulenin]", "cell number": 92.6}, {"smiles": "Cc1ccc(C(=O)c2ccc(CC(=O)O)n2C)cc1", "note": "[Tolmetin]", "cell number": 101}, {"smiles": "CCCN1CCCC[C@H]1C(=O)Nc1c(C)cccc1C.Cl.O", "cell number": 99.7}]}]}
